Most compounds without a hit are left out; they make up all but 2.7% or so of the library.
PP1 inh – blocks human PP1-alpha phosphatase, a PP5 counter-screen | P62136 | AID 2235 | actives 0.9% (n = 320,000) | purified PP1alpha, OMFP fluorescence | inhibition, % at 6.7 µM;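 active = inhibition above the mean inhibition of all tested compounds plus 3 SD, computed separately for each screening campaign, cut at about 15% in these data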
PREPL inh – inhibitors of human prolyl oligopeptidase-like enzyme PREPL. AID 2751. recombinant PREPL, fluorescence polarization activity-based probe. actives 0.68% (n = 320,000). Q4J6C6. inhibition, % at 5.96 µM; in the data active = inhibition above about 43%
ANO1 activ – mouse TMEM16A channel activation, primary screen; Q8BHY3; HEK293 TMEM16A/YFP-H148Q/I152L, iodide quench fluorescence; stronger effect = lower value; B-score at 10 µM; actives 0.3% (n = 340,000);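 active = fluorescence-ratio B-score plate-corrected deviation score at least 3 library SD below zero, with starting fluorescence score within 5 deviations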;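 note: channel opened by trigger with iodide after compound preincubation; score built on the fluorescence ratio of max minus min over baseline; more negative score means more quench and so TMEM16A activation or potentiation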
Target sequence (Q8BHY3 whole entry, looked up): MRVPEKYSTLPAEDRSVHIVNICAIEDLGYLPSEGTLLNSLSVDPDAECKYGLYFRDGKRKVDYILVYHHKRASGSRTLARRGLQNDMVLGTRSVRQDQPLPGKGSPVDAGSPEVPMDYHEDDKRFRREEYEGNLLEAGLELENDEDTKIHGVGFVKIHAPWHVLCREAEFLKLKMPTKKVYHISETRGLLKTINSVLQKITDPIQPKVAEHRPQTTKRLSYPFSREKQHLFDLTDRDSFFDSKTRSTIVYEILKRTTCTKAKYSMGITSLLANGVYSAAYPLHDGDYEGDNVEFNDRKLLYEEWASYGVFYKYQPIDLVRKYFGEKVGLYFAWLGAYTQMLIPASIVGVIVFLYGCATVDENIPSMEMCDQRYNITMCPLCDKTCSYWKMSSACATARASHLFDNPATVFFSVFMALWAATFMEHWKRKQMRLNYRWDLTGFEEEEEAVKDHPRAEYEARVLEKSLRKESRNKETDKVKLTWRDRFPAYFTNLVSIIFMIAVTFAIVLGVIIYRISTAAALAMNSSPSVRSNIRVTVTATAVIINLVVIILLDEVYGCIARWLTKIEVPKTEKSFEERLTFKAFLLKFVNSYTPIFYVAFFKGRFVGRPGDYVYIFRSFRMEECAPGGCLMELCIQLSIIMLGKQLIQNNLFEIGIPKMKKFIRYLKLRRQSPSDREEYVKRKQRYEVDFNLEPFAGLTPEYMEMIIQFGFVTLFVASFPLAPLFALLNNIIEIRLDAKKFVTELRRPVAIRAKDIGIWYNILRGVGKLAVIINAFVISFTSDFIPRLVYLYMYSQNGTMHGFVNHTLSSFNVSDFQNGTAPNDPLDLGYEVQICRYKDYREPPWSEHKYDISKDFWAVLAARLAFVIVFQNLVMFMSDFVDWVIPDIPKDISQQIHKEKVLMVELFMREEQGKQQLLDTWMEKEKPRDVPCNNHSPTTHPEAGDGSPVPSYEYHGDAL
PP5 primary – PP5 (human) phosphatase inhibition; actives 0.18% (n = 320,000); purified PP5c, OMFP substrate fluorescence; inhibition, % at 6.7 µM;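 active = inhibition above the campaign's mean inhibition across all tested compounds plus 3 SD, cut at about 9.5% in these data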
ANO1 block – mouse TMEM16A channel inhibition, primary screen; Q8BHY3; HEK293 TMEM16A/YFP iodide influx fluorescence, ionomycin; normalized B-score (activity score, 25-100; higher = stronger inhibition) at 10 µM; actives 1.2% (n = 310,000);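 active = ratio plate-corrected score three or more library SD toward inhibition, starting fluorescence score within five deviations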;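 note: score derived from kinetic fluorescence span divided by baseline fluorescence per well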
DNA FID counter – fluorescent intercalator displacement, NS3 helicase counter-screen. DNA fluorescent intercalator displacement, fluorescence. inhibition, % at 7.9 µM. actives 0.17% (n = 290,000). AID 1845; in the data active = inhibition above about 37%;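 note: higher means more ethidium bromide displaced from hairpin DNA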
Large screens that a line does not name were inactive.

CC1=NN(C(N)=S)C(=O)C1N=Nc1c(Cl)cc([N+](=O)[O-])cc1Cl (stereo unspecified)	ANO1 block 25
CC(C)[C@H](NC(=O)c1ccco1)C(=O)OCC(=O)Nc1cccc(F)c1	ANO1 activ -41
CN=C1S/C(=C\c2ccc(O)c(OC)c2)C(=O)N1C	none (no result: DNA FID counter)
COc1ccc(OC)c(CCNC(=O)CC2(CC3=NS(=O)(=O)c4ccccc4N3)CCCC2)c1	none
O=C(Nc1ccc(NC(=O)c2cccs2)c(Cl)c1)c1ccco1	none
Cc1ccc(N=C2C(=O)Nc3ccc(C)c(Br)c32)cc1	ANO1 block 25
CCOC(=O)N1CCN(C(=O)CCNS(=O)(=O)c2ccc3c(c2)c(=O)n(C)c(=O)n3C)CC1	none
N#CC(c1ccc(F)cc1)c1ccc(C(=O)c2ccccc2)cc1 (stereo unspecified)	ANO1 block 100
COc1cc(N/C=C(\C(C)=O)c2ccccc2)cc(OC)c1	ANO1 activ -5.4
CC1=C(C(=O)NC(C)C)C2(CCC(C)CC2)OC1=O (stereo unspecified)	ANO1 block 25
Cn1c(=O)c2c(nc(OC3CCCCCC3)n2C)n(C)c1=O	none (no result: PP1 inh, PREPL inh, PP5 primary, ANO1 block, DNA FID counter)
Cc1cc(C)c(NC(=O)CN(C)CC(=O)N(C)CC(=O)Nc2c(Cl)cccc2Cl)c(C)c1	none (no result: ANO1 block, DNA FID counter)
O=C(COC(=O)CCSc1ccc(Cl)cc1)Nc1ccc(F)cc1	none
CCCc1nc(NCC2CCCO2)c2nnn(Cc3ccccc3)c2n1 (stereo unspecified)	ANO1 activ -4.9
COc1ccc(NC(=O)c2c(Nc3ccccc3)sc(C(=O)c3ccc(F)cc3)c2N)cc1	ANO1 block 100
CCc1cccc(NC(=O)c2cc(OC)c(OC)c(OC)c2)c1	none
CC(C)c1cc(-c2cc(C(=O)Nc3ccccc3)on2)nc(NCC2CC2)n1	none (no result: ANO1 activ, DNA FID counter)
O=C(c1ccc(Cl)c(S(=O)(=O)N2CCc3ccccc32)c1)N1CCN(c2ccccc2O)CC1	none (no result: PP1 inh, PP5 primary, ANO1 block, DNA FID counter)
COc1ccc(-c2noc(CCC(=O)N3CCN(c4cccc(C(F)(F)F)c4)CC3)n2)cc1	ANO1 block 100
Cc1cccc(C(=O)NC(=S)NNC(=O)c2ccc(Cl)cc2)c1	ANO1 block 25
COc1ccccc1CN1C[C@@H]2C[C@@H](C3=Cc4cccc(OC)c4OC3)N3CCC[C@@]23C1=O	ANO1 activ -4.7
COc1ccc(NS(=O)(=O)c2cccc(NC(=O)NC3CCCCC3)c2)cc1	ANO1 block 25
CCn1cc(C2CC(=O)NC2=O)c2ccccc21 (stereo unspecified)	none
Cn1cccc1/C=N/n1c(-c2ccc(Cl)cc2)n[nH]c1=S	none
COc1ccc(C)cc1NC(=O)CN(Cc1nnc(-c2ccc(Cl)cc2)o1)C1CCCC1	PP1 inh 16
O=C(Nc1nc(-c2ccccn2)cs1)c1cc(Cl)ccc1[N+](=O)[O-]	PP1 inh 16.5
CCN(CC)CC(=O)Nc1cc(N(C)C)nc2ccccc12	DNA FID counter 49.4
Cc1nc2ccccc2c2oc(C(=O)NCC3COc4ccccc4O3)cc12 (stereo unspecified)	ANO1 block 25
NS(=O)(=O)c1ccc(NCc2cc(Cl)ccc2OCc2ccc(F)cc2)cc1	ANO1 block 25
O=C(NC1CCN(C(=O)Nc2ccc(F)cc2)CC1)c1cccc(F)c1	none
Cc1ccc2oc(=O)c3cc(C(=O)NCCCN4CCCC(C)C4)sc3c2c1 (stereo unspecified)	DNA FID counter 39
N#C/C(=C/c1ccc(O)c([N+](=O)[O-])c1)C(=O)Nc1ccccc1	ANO1 block 25
Cc1ccc(NC(=O)C(NC2CCCc3ccccc32)c2ccccc2)cc1Cl (stereo unspecified)	none
CCc1ccc2c(CC(=O)Nc3cccc(S(=O)(=O)N4CCOCC4)c3)coc2c1	none (no result: ANO1 block, DNA FID counter)
CCOC(=O)/C(=C\c1cccnc1)C(=O)c1cc(C(C)=O)c(Nc2ccccc2)s1	ANO1 activ -11, ANO1 block 25
CCC1CSC(Nc2ccc(C(=O)/C=C/c3ccc(Br)cc3)cc2)=N1 (stereo unspecified)	PP1 inh 15
COc1cc(/C=C(\C#N)C(=O)Nc2cccc(C(=O)O)c2)ccc1OCc1ccc(F)cc1	none
